Source: PubChem (National Center for Advancing Translational Sciences (NCATS))
HT1080NT lethal: qHTS for induction of synthetic lethality in tumor cells producing 2HG: qHTS for the HT-1080-NT fibrosarcoma cell line; HT-1080-NT fibrosarcoma viability, CellTiter-Glo ATP luminescence, 48 h; Potency, µM (doses to about 46.1 µM), for the others: at the top dose activity, negative = less viability, hits mostly cytotoxic; AID 686970, 2013; 360,000 compounds, 1.6% hits;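 note: NT is the 2HG producing partner of a matched IDH1 knockdown line; potency is the fitted concentration of half-maximal effect; 0% = DMSO-treated cells and -100% = media-only wells without cells; nearly all actives have a fitted effect of over 55% in size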
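Viability by CellTiter-Glo luminescence after 48 h compound exposure at 37C of HT-1080-NT cells (750/well, RPMI, 5% FBS). % activity scaled between DMSO wells and medium-only wells, then curve-fitted and categorized by curve class.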
ELG1 repair inh: qHTS screen for small molecules that inhibit ELG1-dependent DNA repair in human embryonic kidney (HEK293T) cells expressing luciferase-tagged ELG1 | Potency, µM (series often up to 46.1 µM), inactives show at the highest dose activity change, negative = inhibition, usual class: inhibitors | HEK293T ELG1-luciferase reporter, luminescence, 16 h; DNA damage induced by 5-fluorouridine | AID 504467, 2011 | 330,000 compounds, 2.3% hits; note: potency is the fitted concentration of half-maximal effect; nearly all actives have a fitted effect of over 55% in size
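In this reporter screen, reduction of luminescence relative to DMSO vehicle indicated activity. Compounds and 5-fluorouridine were added together to 2,000 cells per well, incubated for 16 hr at 37 °C, then developed with ONE-Glo.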
IL1B secr inh: qHTS for Inhibitors of Inflammasome Signaling: IL-1-beta AlphaLISA Primary Screen | THP-1 LPS/ATP IL-1B secretion, AlphaLISA, 16 h; hits give low values | activity change, % at 57.5 µM | 360,000 compounds, 4.7% hits | AID 743279, 2014; in the data active = activity change below about -50%; inconclusive = mostly about -30% to -49%
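Secreted IL-1B measured by AlphaLISA bead assay after 16 h compound exposure of THP-1 cells; compounds (final up to 57.5 uM) added 1 h before LPS (250 ng/mL) and ATP (1.25 mM) stimulation; lower signal means less secretion.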
DT40 TDP1 no CPT: qHTS for Inhibitors of human tyrosyl-DNA phosphodiesterase 1 (TDP1): qHTS in cells in absence of CPT; DT40 Tdp1-/- hTDP1 cells, no CPT, ATP luminescence, 48 h; Potency, µM (titrated, usually from 46.2 µM), inactives show at the highest dose activity change, negative = growth inhibition, usual class: inhibitors; 420,000 compounds, 15% hits; note: potency is the fitted concentration of half-maximal effect; nearly all actives have a fitted effect of over 55% in size
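No-CPT arm: Tdp1-/-;hTDP1 DT40 cells (400/well) plus compounds, incubated ≥48 hr at 37 °C. Readout CellTiter-Glo luminescence.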
TDP1 cell CPT: qHTS for Inhibitors of human tyrosyl-DNA phosphodiesterase 1 (TDP1): qHTS in cells in presence of CPT; chicken DT40 Tdp1-/-;hTDP1 cells + 20 nM CPT, ATP luminescence, 48 h; Potency, µM (series often up to 46.2 µM), for inactives: at the top dose activity change, negative = growth inhibition, most hits filed as inhibitors; 420,000 compounds, 12% hits; note: potency is the fitted concentration of half-maximal effect; nearly all actives have a fitted effect of over 55% in size
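Chicken DT40 Tdp1-/- cells stably complemented with human TDP1 were seeded at 400 cells/well in medium containing 20 nM camptothecin, exposed to pin-transferred compounds, and grown at 37 °C for at least 48 hr. Viability was read as ATP luminescence.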
HT1080 IDH1KD tx: qHTS for induction of synthetic lethality in tumor cells producing 2HG: qHTS for the HT-1080-IDH1KD cell line | 360,000 compounds, 2% hits | AID 686971, 2013 | HT-1080 IDH1 knockdown viability, ATP luminescence, 48 h | Potency, µM (highest dose often 46.1 µM), for inactives: top-dose activity, negative = toxicity, actives largely listed as cytotoxic;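 note: potency is the fitted concentration of half-maximal effect; 0% = DMSO wells and -100% = cell-free medium wells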
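IDH1KD HT-1080 cells, 750/well, RPMI + 5% FBS; compound pinned after 2 h settling; 48 h, 37 °C; CellTiter-Glo luminescence; % activity normalised to DMSO and no-cell wells; curves fitted, classed by r2 and efficacy.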
* hit, by the source's call; ? = inconclusive; nt = not tested or not shown. A selection: hits, their analogues and other compounds. The true share with any hit is near 19%. Unless noted, calls come from the whole dose curve; as a rule, active = well fitted curve in the direction sought with a large enough effect; inconclusive = small, poorly fitted or top-dose-only effect, or another doubt; inactive = no such curve, though single readings can be large; an effect the other way counts as inactive or inconclusive. Unless noted, % is set by controls: 0 for no effect and ±100 for the full control effect.

SMILES	HT1080NT lethal	ELG1 repair inh	IL1B secr inh	DT40 TDP1 no CPT	TDP1 cell CPT	HT1080 IDH1KD tx
Cc1ccc(C)c(S(=O)(=O)N2CCCCC2CCNC(=O)C(=O)NC2CC2)c1 (stereo unspecified)	-11%	-13%	16	?	-21%	-18%
COc1ccc(C2C(C#N)=C(N)N(c3ccccc3)C3=C2C(=O)CCC3)cc1Cn1cc([N+](=O)[O-])cn1 (stereo unspecified)	?	-8%	-74*	?	?	?
Cc1ccc(S(=O)(=O)N2CCOCC2)cc1NC(=O)c1cccc(S(=O)(=O)N2CCCC2)c1	0%	0%	0	?	?	-1%
O=C(N/N=C/c1cn(-c2ccccc2)nc1-c1cccnc1)c1cccnc1	3%	?	?	-22%	-29%	11%
Cc1ccc(C)c(S(=O)(=O)N2CCN(C(=O)[C@@H]3CCCN3C(=O)c3cccs3)CC2)c1	0%	?	2	-27%	?	8%
CCc1nc(Nc2ccc(OC)c(OC)c2)c2nnn(Cc3ccccc3Cl)c2n1	-4%	13µM*	-65*	16µM*	-114%	?
CCCc1ccc2oc(C(=O)NCCc3cnn(C)c3)c(C)c2c1	0%	?	3	16µM*	16µM*	0%
O=C(CN1CCN(Cc2cccc(F)c2)CC1)Nc1ccccc1F	7%	-15%	-14	?	-3%	3%
COc1ccc(CC(=O)OCC(=O)Nc2ccc3[nH]c(=O)[nH]c3c2)cc1OC	8%	nt	-2	-2%	3%	19%
O=C(Nc1ccc([N+](=O)[O-])cc1)Nc1ccc2c(c1)OCCO2	-10%	?	-68*	15µM*	?	-5%
CCc1ccc(CN(C)C(=O)c2cc(COc3cc(C)c(Cl)c(C)c3)on2)nc1	?	-2%	0	?	16µM*	?
COc1ccc(C2C(C(=O)NCCN3CCOCC3)c3ccccc3C(=O)N2C2CCCCC2)cc1 (stereo unspecified)	-10%	-8%	32	5.2µM*	7.3µM*	-2%
C=CCSc1nc2c(N)ncnc2n1C1OC(CO)C(O)C1O (stereo unspecified)	9%	nt	-12	-13%	5%	15%
COc1ccc(C(C[N+](=O)[O-])c2c(C)[nH]n(-c3ccccc3)c2=O)cc1 (stereo unspecified)	?	-15%	-52*	16µM*	13µM*	-24%
O=C(COc1ccc(Cl)cc1)N(Cc1ccccc1)c1ccccn1	-5%	0%	-25	-16%	-7%	-14%
Cc1cccc(C)c1NC(=O)C1c2ccccc2OCC(=O)N1CCc1ccccc1 (stereo unspecified)	-15%	nt	-16	?	-21%	-2%
CC1Cc2ccccc2N1CC(=O)NC(=O)NC1CCCCC1 (stereo unspecified)	6%	3%	35	-17%	18µM*	-3%
c1ccc2[nH]c(CN3CCCCC3)nc2c1	20%	3%	16	-4%	-3%	14%
Cc1nn(C(=O)c2ccccc2)c(C)c1S(=O)(=O)N1CCOCC1	nt	nt	nt	-20%	?	nt
Cc1ccc(-c2nc3cc(C)c(Br)c(C)n3c2Cc2ccccc2)cc1	-24%	nt	24	7.3µM*	2.3µM*	-28%
Cc1cc(C)cc(Cn2c3ccc(NC(=O)NCCc4cccs4)cc3c(=O)n2C)c1	-21%	nt	0	?	16µM*	?
